# BAZ2B block: inhibitors of human BAZ2B bromodomain; Q9UIF8; AlphaScreen BAZ2B-H3K14Ac peptide displacement; Potency, µM (doses to about 114 µM), for inactives: at the highest dose activity change, negative = inhibition, hits mostly inhibitors; 4.4% of 360,000 active; also: potency is read from the fitted curve at half-maximal effect; % is scaled to controls: 0 for no effect and ±100 for the full control effect; nearly all actives have a fitted effect of over 60% in size
#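 AlphaScreen displacement: compounds (up to 110uM) incubated 30 min at room temperature with a preformed 50 nM BAZ2B/50 nM biotinylated H3K14Ac peptide complex in PBS pH 7.4 with Tween-20. Donor and acceptor beads at 10 ug/mL final added, 20 min light-protected before reading.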
# JMJD2A Tudor inh: JMJD2A Tudor domain (human) inhibition; AlphaScreen JMJD2A-Tudor / H3K4me3 peptide binding; Potency, µM (doses to about 114 µM), for the others: at the highest dose activity change, negative = inhibition, actives largely listed as inhibitors; 4.4% of 390,000 active; also: potency is read from the fitted curve at half-maximal effect; % is scaled to controls: 0 for no effect and ±100 for the full control effect; nearly all actives have a fitted effect of over 50% in size
# PLK1 PBD inh: inhibitors of human PLK1 polo-box domain binding. P53350. Plk1 PBD binding of FITC phosphopeptide, fluorescence polarization. Potency, µM, for inactives: max response, negative = inhibition, hits mostly inhibitors. 2.8% of 360,000 active; also: potency is read from the fitted curve at half-maximal effect; series mostly up to about 57 µM; % is scaled to controls: 0 for no effect and ±100 for the full control effect; nearly all actives have a fitted effect of over 65% in size
# PI5P4Ka inh: inhibitors of human PI5P4K alpha | max response, % | PI5P4Kalpha enzyme, ADP-Glo luminescence, 60 min; hits give low values | AID 652105 | P48426 | 1.2% of 330,000 active; active = max response of -50% or lower; inconclusive = between -30% and -50%; inactive = -30% or higher; also: value at the top dose of about 77 µM; % is scaled to controls: 0 for no effect and ±100 for the full control effect
# Target sequence (P48426 whole entry, looked up): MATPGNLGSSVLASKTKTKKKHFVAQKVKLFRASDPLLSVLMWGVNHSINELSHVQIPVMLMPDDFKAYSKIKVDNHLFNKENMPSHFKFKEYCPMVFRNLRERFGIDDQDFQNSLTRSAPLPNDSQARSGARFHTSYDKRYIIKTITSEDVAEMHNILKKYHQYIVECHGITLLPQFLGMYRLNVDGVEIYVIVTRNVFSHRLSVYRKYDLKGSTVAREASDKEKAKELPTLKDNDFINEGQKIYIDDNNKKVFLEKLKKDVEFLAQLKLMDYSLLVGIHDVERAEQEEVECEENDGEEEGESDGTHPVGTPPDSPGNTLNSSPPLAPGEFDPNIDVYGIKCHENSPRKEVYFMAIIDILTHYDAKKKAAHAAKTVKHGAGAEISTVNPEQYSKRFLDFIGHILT
#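 Luminescence from ADP-Glo served as readout of PI5P4Kalpha activity in a qHTS format. Reaction: enzyme, substrate, compound, ATP at 5 microM final, 60 min at RT.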
# HP1b binding inh: blocks HP1-beta chromodomain binding to methylated histone tails; Potency, µM (doses to about 114 µM), for the others: top-dose activity change, negative = inhibition, most hits filed as inhibitors; AID 540317; 0.56% of 390,000 active; AlphaScreen HP1-beta / biotin-H3K9me3 peptide binding; P83916; also: potency is read from the fitted curve at half-maximal effect; nearly all actives have a fitted effect of over 70% in size
#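 AlphaScreen: HP1-beta (50 nM) preformed 30 min with biotin-H3(1-18)K9me3 peptide (50 nM) in PBS pH 7.4, 0.01% Tween-20. Compound added for 30 min at RT, then streptavidin donor/nickel chelate acceptor beads (10 ug/mL) for 30 min.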
# G9a inh: G9a (human) methyltransferase inhibition; Q96KQ7; G9a H3K9 monomethylation, AlphaScreen, 2 h; Potency, µM (doses to about 102 µM), inactives show top-dose activity, negative = inhibition, hits mostly inhibitors; 8.8% of 350,000 active; AID 504332; also: potency is read from the fitted curve at half-maximal effect; % is scaled to controls: 0 for no effect and ±100 for the full control effect; nearly all actives have a fitted effect of over 75% in size
# Target sequence (Q96KQ7 913-1193 limits assumed): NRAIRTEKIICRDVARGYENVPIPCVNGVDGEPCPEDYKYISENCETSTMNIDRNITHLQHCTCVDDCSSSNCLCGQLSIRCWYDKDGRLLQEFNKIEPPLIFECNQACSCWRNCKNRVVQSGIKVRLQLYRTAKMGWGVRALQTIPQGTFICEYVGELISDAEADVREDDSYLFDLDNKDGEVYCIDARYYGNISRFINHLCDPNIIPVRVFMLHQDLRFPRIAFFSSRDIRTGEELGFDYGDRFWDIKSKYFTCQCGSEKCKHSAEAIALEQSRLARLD
#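 Enzyme 20 nM + cpd, 15 min RT; add b-H3K9 pep 500 nM / SAM 20 uM; 2 h RT; anti-H3K9me1 Ab 0.5 ug/mL + SA donor / anti-rabbit acceptor beads 20 ug/mL each, 10 min; AlphaScreen read.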
# The depositor's hits bear a star; ? = inconclusive; . = not tested or not shown; [ ] = another dose, or the depositor's remark. Only some compounds are listed: those with a hit (about 12% of all), similar ones and a draw of the others. Unless noted, calls follow the shape of the dose curve; as a rule, active = well fitted curve in the direction sought with a large enough effect; inconclusive = small, poorly fitted or top-dose-only effect, or another doubt; inactive = no such curve, though single readings can be large; an effect the other way counts as inactive or inconclusive.
SMILES,BAZ2B block,JMJD2A Tudor inh,PLK1 PBD inh,PI5P4Ka inh,HP1b binding inh,G9a inh
COc1ccccc1N(C)S(=O)(=O)c1ccc(C)c(C(=O)NC(C)c2ccccn2)c1 (stereo unspecified),-3%,-13%,-13%,2,12%,-47%[12.7 µM]
Cc1nn(-c2ccccc2)c(Cl)c1/C=N/NC(=O)CNc1n[nH]c(=O)[nH]c1=O,-28%,.,.,.,.,3%
Cc1ccc(C)c(S(=O)(=O)c2nnn3c2nc(Nc2ccc(C)c(C)c2)c2ccccc23)c1,6%,-16%,.,.,9%,9%[59 µM]
CCOC(=O)c1c(-c2ccc(-c3ccccc3)cc2)csc1NC(=O)C1C2CCC(O2)C1C(=O)O (stereo unspecified),?,-14%[57.1 µM],11µM*,?,?,.
COc1ccc(NC(=O)c2cc3ccccc3[nH]2)cc1,6%,-8%,-6%,-3,29%,.
O=C1CC(/C=C/c2ccccn2)=Nc2ccccc2N1,?,45µM*,?,5,-15%,45µM*
C/C(=N/NS(=O)(=O)c1cccc([N+](=O)[O-])c1)c1c[nH]c2ccccc12,50µM*,-24%,-21%,-10,5%,25µM*
CN([C@@H](Cc1ccc(OS(=O)(=O)c2cccc3cnccc23)cc1)C(=O)N1CCN(c2ccccc2)CC1)S(=O)(=O)c1cccc2cnccc12,-10%,-23%,3%,12,49%,4%[59 µM]
CCOc1cc(N2CCOCC2)c(OCC)cc1NC(=O)c1c(-c2ccccc2)noc1C,45µM*,?,-1%,-3,-15%,-6%[2.33 µM]
COCCSc1ccccc1C(=O)Nc1ccc2c(c1)OCO2,-13%,3%,6%,-3,42%,.
CSc1nc(O)c(N=Nc2ccc(F)cc2F)c(=O)[nH]1,1%,-21%,-14%,-10,48%,11%[2.33 µM]
CN1CCc2c(sc3c2C(=O)NC(c2ccc4c(c2)OCO4)N3)C1 (stereo unspecified),-26%,-14%,-4%,.,8%,0%[12.7 µM]
CN(C)c1ccc(C(CNC(=O)c2ccc(C(C)(C)C)cc2)N2CCCC2)cc1 (stereo unspecified),28µM*,45µM*,.,.,?,16µM*
Cc1ccc(-c2nnn(CC(=O)N(c3cccc(O)c3)C(C(=O)NC(C)(C)C)c3cccs3)n2)o1 (stereo unspecified),1%,-20%,-9%,.,5%,45µM*
Cc1cccc(/C=N\Nc2nnc(-c3ccccc3)c(=O)[nH]2)c1,-37%,?,-8%,-5,1%,-5%[59 µM]
COc1ccc(S(=O)(=O)N2CCOCC2)cc1NC(=O)CCc1cc(OC)c(OC)c(OC)c1,6%,-25%,-11%,-8,11%,-4%[59 µM]
CC(=O)c1ccc(OCC(O)CN2CCN(S(=O)(=O)c3c(C)c(C)cc(C)c3C)CC2)cc1 (stereo unspecified),-19%,-34%,-6%,5,7%,50µM*
Cc1ccccc1OCCn1c(C)nc2ccccc21,-28%,-8%,-6%,3,35%,18%
Fc1ccc(NC(=S)NCc2ccccn2)cc1,-2%,-35%,-10%,-2,21%,28%[0.501 µM]
COc1cc(NC(=O)CSc2nc(-c3ccc(C(C)C)cc3)no2)cc(OC)c1,3%,-2%,.,.,12%,2%[59 µM]
O=S(=O)(c1ccccc1F)N1CCN(c2nc(-c3cccs3)nc3ccccc23)CC1,.,-8%,.,.,21%,.
CCOC(=O)c1c(NC(=O)/C=C/c2ccc(OCC)c(OC)c2)sc2c1CCC2,0%,10%,.,.,39%,28%[59 µM]
Cc1nc2sc(C(=O)Nc3ccccc3)c(N)c2c(C)c1[N+](=O)[O-],.,?,27µM*,-18,?,-44%
CCc1ccc(S(=O)(=O)NCc2cccnc2)cc1,-8%,-16%,-8%,0,26%,.
C[C@H](CO)N1C[C@H](C)[C@@H](CN(C)Cc2ccccc2)Oc2ccc(NC(=O)Cn3cnnn3)cc2C1=O,.,-3%,-2%,-1,36%,.
SMILES,BAZ2B block,JMJD2A Tudor inh,PLK1 PBD inh,PI5P4Ka inh,HP1b binding inh,G9a inh
Cc1ccc(S(=O)(=O)NN2C(=O)/C(=C/c3cccnc3)SC2=S)cc1,-27%,-11%,-10%,-30,35%,-3%
CCN1C(=O)/C(=C\c2ccc(-c3cccc(C(=O)OC)c3)o2)SC1=Nc1ccc(C(=O)O)cc1,-36%,.,.,.,.,.
C[C@@]12C=Cc3occc3C1CC[C@@]13C[C@@H](CCC12)[C@@](O)(CO)C3 (stereo partly specified),.,.,.,.,.,14µM*
Cc1cc(Nc2ccccc2Cl)n2nc(-c3ccco3)nc2n1,-5%,3%,.,.,33%,0%[12.7 µM]
O=C(CCn1c(=O)c2cccn2c2cccnc21)Nc1ccccc1C(F)(F)F,-4%,-22%,.,.,0%,-7%[59 µM]
Fc1ccc(COc2ccccc2C(=S)N2CCCC2)cc1,-7%,79µM*,4.2µM*,-25,?,1.8µM*
COc1cc2c(cc1OC)C1=C(C#N)CCC(=O)N1CC2,10%,-7%,-10%,1,50%,14%[59 µM]
c1ccc(CCn2c(SCc3ccccc3)nnc2-c2ccncc2)cc1,-2%,-4%,-8%,0,16%,-22%[59 µM]
CCCN(C(=O)CSc1cc(-c2ccccc2)c2ccc(OC)cc2n1)C1CCS(=O)(=O)C1 (stereo unspecified),3%,-21%,5%,11,3%,-1%
S=C(NCc1ccco1)N1CCN(Cc2ccco2)CC1,?,4.5µM*,-4%,.,?,7.1µM*
CN(C)c1ccc(C(c2ccc(N(C)C)cc2)c2ccc([N+](=O)[O-])cc2)cc1,6.3µM*,10µM*,-3%,9,8.9µM*,5µM*
CCCCCc1nn2cc(-c3ccccc3)nc2s1,8%,-8%,.,.,21%,6%[59 µM]
NC(=O)c1ccc(NC(=O)COC(=O)c2cc([N+](=O)[O-])ccc2N2CCOCC2)cc1,-8%,-14%,-10%,-6,7%,13µM*
S=C1NC2=C(CCCC2=C2SCCCS2)C(c2ccccc2)N1 (stereo unspecified),?,-2%[11.4 µM],-25%,-21,17%,0.79µM*
C1=CC2CC1CC2CN1CCN(Cc2ccccc2)CC1 (stereo unspecified),23%,1.1µM*,-6%,0,?,2µM*
CCn1c(=O)c2sccc2n2c(CCC(=O)NCc3ccc(Cl)cc3)nnc12,-2%,6%,.,.,39%,8%[59 µM]
O=S(=O)(CCNCc1ccccc1)NC1CCCCC1,.,-13%,?,5,21%,.
COC(CN(C)C(=O)C1CCC(CNS(=O)(=O)c2ccc(C)cc2)CC1)OC (stereo unspecified),-5%,-32%,21µM*,4,30%,-1%[0.501 µM]
COc1cccc(/C(O)=C/C(=O)C(=O)Nc2ccc(S(=O)(=O)NC(C)=O)cc2)c1,?,8.9µM*,-4%,2,7%,10µM*
NC1=C(Cl)C(=O)c2ccccc2C1=O,.,89µM*,-10%,-56*,-19%,.
Cc1cc(SCC(=O)Nc2ccccc2)nc(C)n1,-6%,9%,-1%,-3,36%,-5%[59 µM]
Cc1cc(C(F)(F)F)nc(SCC(=O)NC2=NC(=O)C(C)S2)n1 (stereo unspecified),5%,-25%,?,.,4%,?
O=C(NNS(=O)(=O)c1ccccc1[N+](=O)[O-])c1cccnc1,?,4%[11.4 µM],27µM*,-5,7%,.
